This note sets out measurements from PMC7819943, “Rice protein-binding microarrays: a tool to detect cis-acting elements near promoter regions in rice”.

The full ranking holds about 68,000 sequences; the median of “fluorescence intensity (a.u.)” is about 9,100, and the highest 2% start at about 16,000. The list comes from a sample in which the highest values are over-represented; it also holds similar and randomly drawn sequences.

In this test the target is OsWRKY34 (Oryza sativa, UniProt Q0JBA9 1-250). Kind of test: protein-binding microarray (RPBM); PBS, 2% BSA, 51.3 ng/ul salmon testes DNA, 50 uM zinc acetate, 200 nM TF, 25 C, 1 h; high values mean tight binding. The note with it: protein: recombinant; tags: N-terminal polyhistidine and DsRed monomer fusion (pET32a); label: CyDye5-dUTP incorporated in the synthesized complementary strand; 3' TTTTT single-stranded linker to array surface; dsDNA, one strand shown. The essentials: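 Using Ni–NTA, transcription factors fused N-terminally to polyhistidine and DsRed were purified after expression in E. coli BL21-CodonPlus. These were incubated at 200 nM with a blocked, double-stranded custom Agilent array for 1 h at 25 °C in a buffer containing 50 µM zinc acetate, and the array was washed. The binding signal is per-feature fluorescence intensity (arbitrary units) on an Axon 4000B scanner.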
OsWRKY34, sequence (Q0JBA9 entry or part of it): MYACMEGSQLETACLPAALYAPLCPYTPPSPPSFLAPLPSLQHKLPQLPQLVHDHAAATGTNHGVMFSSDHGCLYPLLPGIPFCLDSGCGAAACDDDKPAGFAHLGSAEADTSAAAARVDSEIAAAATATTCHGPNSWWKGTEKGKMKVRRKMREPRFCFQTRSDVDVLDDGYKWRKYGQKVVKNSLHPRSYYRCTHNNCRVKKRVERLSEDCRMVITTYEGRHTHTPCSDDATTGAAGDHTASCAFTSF
For the sequence “CTGGTGGTCGGTTCAGTCGGGCGGGCGGGCGGGCTCACCGCGGAGTCACCTAGTGCAG”, the binding signal was 22800 fluorescence intensity (a.u.).
Regarding “ACTTTTTAAAACATATTTGACCGTTCTTCTTATTAAAAAACGGAGTCACCTAGTGCAG”, the binding signal was 8850 fluorescence intensity (a.u.).
The value for “CCATTCTTTCATCTCGCTTCACCTCATCGCCATTGCCATCCGGAGTCACCTAGTGCAG” was 8810 fluorescence intensity (a.u.).
Take “CTTTCCTTTCTTTGTTTTTTATCTTTGTTTTCTTTCTTCCCGGAGTCACCTAGTGCAG”: the binding signal was 11800 fluorescence intensity (a.u.).
Take “AACGATTTCTTCAGCATTTTCCATCCCCGCGGCTTCTTCTCGGAGTCACCTAGTGCAG”: the binding signal is 8230 fluorescence intensity (a.u.).
Regarding “GGGGTCGGGGTGGGAGAGGGAGGCTACACTACAGCAGCAGCGGAGTCACCTAGTGCAG”, the binding signal was 11100 fluorescence intensity (a.u.).
Turning to “TGGTTCTTTGATCTTTTAATTTTGTTTGTTTGTTTGTTTTCGGAGTCACCTAGTGCAG”, the binding signal is 12800 fluorescence intensity (a.u.).
With “AGCCTTCCGGTGAACTCCGGCGACGGGCGGGTGTGGGGATCGGAGTCACCTAGTGCAG”, the binding signal was 11000 fluorescence intensity (a.u.).
Take “TGTCAACCCGCGCCTCCGATTTCTCCAGCTTTTCTTTCCCCGGAGTCACCTAGTGCAG”: the binding signal is 12800 fluorescence intensity (a.u.).
As to “GACCGACTACTCCTACAAACATTACTCAAGTCATTGCAAACGGAGTCACCTAGTGCAG”, the binding signal was 8200 fluorescence intensity (a.u.).
For the sequence “GTCGATGTGTCTTTTGTGTGTAGTTCTTGTAATTGTTGTGCGGAGTCACCTAGTGCAG”, the binding signal was 8220 fluorescence intensity (a.u.).
For “GCTTCCGCCGCCGCGTCTTCTCGCCCTCGACTCCGCTCTCCGGAGTCACCTAGTGCAG”, the binding signal is 14700 fluorescence intensity (a.u.).
For “CTCCTCAGCTAGTTGCTTGTCCCACACCACATCTTTCTTTCGGAGTCACCTAGTGCAG”, the binding signal is 12900 fluorescence intensity (a.u.).
For “GTGCAGCAATCATCTCGTCCACCTCACCTTACCCGAAACCCGGAGTCACCTAGTGCAG”, the binding signal is 8340 fluorescence intensity (a.u.).
With “CCGCTCGTCTTCCACTGCAGCCCAGCTCCCGTTCTTTCAACGGAGTCACCTAGTGCAG”, the binding signal is 16500 fluorescence intensity (a.u.).
The value for “CCTCACCGATGGATTTTTTAGCCCGATCCTACCCCTCCTACGGAGTCACCTAGTGCAG” was 10500 fluorescence intensity (a.u.); that for “TTCTGATATCTGGTCATATTTTTTTGAACAGGTAGCTATTCGGAGTCACCTAGTGCAG” was 27000 fluorescence intensity (a.u.).
Regarding “GGTCAAATACGTACTAAAAAGTCAACGGTGTCAAACATTTCGGAGTCACCTAGTGCAG”, the binding signal is 12900 fluorescence intensity (a.u.).
Then “CCGGAGAGGCGGTGGTGTTTGGATCGGGAGGGGAGAGATGCGGAGTCACCTAGTGCAG”, with 11500 fluorescence intensity (a.u.).
On to “CACAGATCATTACACACTGTTTGAGCATCTCTCTATTCCTCGGAGTCACCTAGTGCAG”, for which the binding signal was 8320 fluorescence intensity (a.u.).
Regarding “TTTGTGTGTGTGTTGTTGGTCGGGTGGGGTCGCCGGCGCCCGGAGTCACCTAGTGCAG”, the binding signal was 20100 fluorescence intensity (a.u.).
“AGGTTATTTTTTCCTTACCTTTTTTTTTTCTGATACTACTCGGAGTCACCTAGTGCAG”: the binding signal is 9920 fluorescence intensity (a.u.).
For “GAGGGAGGGAGGGAGGGAGGGCGTGTAGCGTAGTTGGTGTCGGAGTCACCTAGTGCAG”, the binding signal is 18800 fluorescence intensity (a.u.).
The value for “AAATATACAACTCTTGGACGCCCTTACATCTCTCCATTGTCGGAGTCACCTAGTGCAG” was 8230 fluorescence intensity (a.u.).
For “CCCACACTTCTCCCGTTCTCCTGGAGGAAGACGACACCCACGGAGTCACCTAGTGCAG”, the binding signal is 8150 fluorescence intensity (a.u.).
Take “GAGCTCGGCGAAATCGATCTGTGGGAGGGAGGGCGGCGAGCGGAGTCACCTAGTGCAG”: the binding signal is 9110 fluorescence intensity (a.u.).
Then “TCTACGGGTATCCCGCGTCGACAATATTCCCATGCATTTACGGAGTCACCTAGTGCAG”, with 10900 fluorescence intensity (a.u.).
On to “TGTTTTTGCTTCTCTTCCTTTTGCTGGAGCTTATTGGTTTCGGAGTCACCTAGTGCAG”, for which the binding signal is 10100 fluorescence intensity (a.u.).
As for “TTGGCCATGTTAATGTTTTACTGATCATCAATTTGGTTACCGGAGTCACCTAGTGCAG”, the binding signal was 8980 fluorescence intensity (a.u.).
The value for “GCCTTTTCTTGACTCGGTGGTGGGAGGGGAATTTTCGTGACGGAGTCACCTAGTGCAG” was 27000 fluorescence intensity (a.u.).
The value for “GGTTGGTGGCGGTGGGCCGGTGGCGGCTCGGTGGCGGAGCCGGAGTCACCTAGTGCAG” was 10200 fluorescence intensity (a.u.).
Consider “TCTGCGAGGAAGAACCCATTCAGATTACGCTGCATTTTTTCGGAGTCACCTAGTGCAG”, for which the binding signal is 8660 fluorescence intensity (a.u.).
On to “GATGTCTCTCTTTTTTTTTTTGGTTTGGGTTGTCACTTTTCGGAGTCACCTAGTGCAG”, for which the binding signal was 9400 fluorescence intensity (a.u.).
With “TTACCGATGCGACCTGTCCCTGTCACTCCCGCCTCGGTAACGGAGTCACCTAGTGCAG”, the binding signal is 9060 fluorescence intensity (a.u.).
In the case of “ACAGCGGTTTTGGTTGACGTAGTGCCTATGTGGCGTTGACCGGAGTCACCTAGTGCAG”, the binding signal is 11700 fluorescence intensity (a.u.).
Consider “TCCATTGACACCGGCACACGCACACGCACACCCGCACCGCCGGAGTCACCTAGTGCAG”, for which the binding signal is 8960 fluorescence intensity (a.u.).
Consider “TCCCCGCGGGCATGCCCGTTGCTGCGGGCGCAGCTCAATTCGGAGTCACCTAGTGCAG”, for which the binding signal is 8280 fluorescence intensity (a.u.).
Regarding “TTTTTGGGTTGGGTTGGGGACGCGCTGTTTCGACGTGGGGCGGAGTCACCTAGTGCAG”, the binding signal was 19000 fluorescence intensity (a.u.).
The value for “AACCTTTTCTTTCTTTCTTCACTTTGGTTGCGTTGCGTCTCGGAGTCACCTAGTGCAG” was 24200 fluorescence intensity (a.u.); that for “GCCGTCGCCGTCGCCGTCCTCCTCGTTGTCGTTGTCGTCGCGGAGTCACCTAGTGCAG” was 9000 fluorescence intensity (a.u.); that for “GATGGCGTACCAAAGTACTGGTAAAAACATCTTCAGTTTTCGGAGTCACCTAGTGCAG” was 22300 fluorescence intensity (a.u.).
For the sequence “TTTAGGGGTGTTTGGTTGAGGGGTGAGTGGGATGGGTTGGCGGAGTCACCTAGTGCAG”, the binding signal is 10300 fluorescence intensity (a.u.).
